Experimental data taken from PubChem BioAssay (NCATS).
The list shows a part of the results. Records with an inconclusive call do not appear. A number with no mark means an inactive call. The source made the active and inactive calls. Calls come from the whole dose curve; as a rule, active = well fitted cell-killing curve with a large enough effect; inconclusive = small, poorly fitted or top-dose-only effect, or effect the other way, or another doubt; inactive = no such curve, though single readings can be large or run the other way.

assay: qHTS screen for small molecules that inhibit ELG1-dependent DNA repair: Hit Confirmation with 5FU Viability (AID 624250); conditions: cell viability with 5-FU; series mostly up to 46.1 µM; activity change, negative = viability loss: at the top concentration
Excerpt: Cancer cells divide rapidly compared to normal cells in the body. During cell division, cancer cells need to duplicate their genome by DNA replication. The failure of genome duplication leads to cancer cells' death. Therefore, inhibitors of DNA replication could specifically kill cancer cells. Based on this concept, many chemotherapeutic agents were developed and have been used to treat cancer patients. However, there are a limited number of agents available in the clinical setting, and some of those that do exist have low efficacy and severe side effects. Therefore, if we can find the compounds that effectively block DNA replication either by directly damaging DNA or by inhibiting other cellular mechanisms, the options for cancer treatment will be broadened. With this in mind, we developed a quantitative high-throughput ELG1-luciferase reporter gene assay. Small molecules that specifically block ELG1 function in response to DNA damage can be identified by monitoring the suppression of luciferase activity. Since ELG1 defines a pathway for repairing DNA damage, agents blocking ELG1 function can be used to sensitize cancer cells to chemotherapeutic agents whose mechanism of action involves the induction of DNA damage.
NIH Molecular Libraries Probe Production Network [MLPCN]
NIH Chemical Genomics Center [NCGC]
Assay Provider: Kyungjae Myung, NHGRI, NIH
ELG1-luc HEK293T cells will be seeded in 1536-well plates at a density of 2,000 cells/well. Approximately 5 hours after plating, compounds will be added to the plate by pin tool transfer and 5-fluorouridine will be added by FRD dispenser (final concentration of 5-fluorouridine =10 µM). 16 hours following the addition of the compounds, cell viability will be measured using Cell Titer Glo.
% is set by controls: 0 for no effect and ±100 for the full control effect; potency is the fitted concentration of half-maximal effect.

Structure (SMILES) | activity change, negative = viability loss [%] | Potency
CCc1ccc(N(CC)c2ncnc3nc[nH]c23)cc1 | -3.52 | 
O=C(C1CCCN(S(=O)(=O)c2ccccc2)C1)N1CCN(c2ccc(F)cc2)CC1 (stereo unspecified) | -2.54 | 
Clc1ccc2nc(-c3ccccc3)nc(C(Cl)Cl)c2c1 | -10.6 | 
CC(C)(CNC(=O)c1ccc(Cl)c(S(=O)(=O)N2CCc3ccccc3C2)c1)N1CCOCC1 | -8.03 | 
COc1ccc(NS(=O)(=O)c2ccc(Oc3c(C#N)cccc3C#N)cc2)cc1 | 10.7 | 
COc1ccccc1C(=O)Nc1ccc(C)c(S(=O)(=O)N2CCCCC2)c1 | 1.7 | 
NC(=O)c1sc2nc3c(c(-c4ccccc4)c2c1N)CCC3 | 15.6 | 
COc1ccc(Nc2cc(=O)oc3ccccc23)cc1 | -7.76 | 
CC(=O)c1c(C)n(-c2ccc(C)cc2)c2ccc(O)cc12 | -2.04 | 
Cc1nnc(N/N=C/c2ccccn2)[nH]c1=O | -3.65 | 
C[C@@H]1C[C@H]2CC[C@H](O2)[C@H](C)C(=O)O[C@@H](C)C[C@@H]2CC[C@@H](O2)[C@@H](C)C(=O)O[C@H](C)C[C@H]2CC[C@H](O2)[C@H](C)C(=O)O[C@@H](C)C[C@@H]2CC[C@@H](O2)[C@@H](C)C(=O)O1 | -10.2 | 
COc1cc(N)c(Cl)cc1C(=O)OCC(=O)c1ccc2c(c1)NC(=O)CO2 | -1.75 | 
CC(=O)[O][Sn]([c]1ccccc1)([c]1ccccc1)[c]1ccccc1 |  | 2.81 µM (active)
COc1ccc(CNc2ncnc3ccccc23)cc1 | -1.98 | 
OCCCNc1nccc(-c2cc(Nc3cccc(Cl)c3)ncn2)n1 | 6 | 
COc1ccc(S(=O)(=O)Nc2ccc3oc(C)c(C(C)=O)c3c2)cc1 | -1.98 | 
